Counter-ions that a name gives are not always drawn.

The test deals with primary human hepatic stellate cells (donor 1). Put plainly: ACTA2 mRNA fold change vs DMSO (normalised to PSMB2); higher = more ACTA2 expression. As to conditions: 48 h. The method, then:
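Secondary qRT-PCR screen in primary human HSCs (donor 1), 384-well plates, with compounds dispensed in quadruplicate and incubated for 48 h. Cells-to-CT lysates were used for multiplexed TaqMan qPCR of ACTA2 or COL1A1 with PSMB2 as reference. Fold changes versus DMSO come from a linear model (Ct_gene ~ Ct_PSMB2 + plate + chemical). A hit is defined as COL1A1 and ACTA2 FC <0.5 (FDR <0.05) with PSMB2 between 0.2 and 2.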
Consider `CN(C)Cc1c(C(=O)NCCOc2ccc(C(=O)NO)cc2)oc2ccccc12` (33.3333 µM), for which the “ACTA2 mRNA fold change” value was found to be 0.00935.

Consider `CCCCc1oc2ccccc2c1C(=O)c1cc(I)c(OCCN(CC)CC)c(I)c1` (33.3333 µM), for which the “ACTA2 mRNA fold change” value came to 0.0284.

`c1ccc2c(NCCCCCCCNc3c4c(nc5ccccc35)CCCC4)c3c(nc2c1)CCCC3` [bis(7)-Tacrine] (3.33333 µM): the “ACTA2 mRNA fold change” value was found to be 0.0296.

As for `NS(=O)(=O)C#Cc1ccccc1` [Pifithrin->m] (33.3333 µM), the “ACTA2 mRNA fold change” value worked out at 0.0598.

`C[C@@H](Oc1cc(-c2cnn(C3CCNCC3)c2)cnc1N)c1c(Cl)ccc(F)c1Cl` (11.1 µM): the “ACTA2 mRNA fold change” value turned out to be 0.15.

In the case of `CCOC(=O)C1=C(COCCN)NC(C)=C(C(=O)OC)C1c1ccccc1Cl` (stereo not given) (33.3333 µM), the “ACTA2 mRNA fold change” value came to 0.084.

For the compound `C[C@@H](CN1CCC(n2c(=O)[nH]c3cc(Cl)ccc32)CC1)NC(=O)c1ccc2ccccc2c1` (33.3333 µM), the “ACTA2 mRNA fold change” value came to 0.045.

In the case of `CNCCCC1c2ccccc2C=Cc2ccccc21` [Protryptyline hydrochloride] (22.2333 µM), the “ACTA2 mRNA fold change” value is 0.577.

Regarding `Cc1ccc2c(c1)c1c3n2CCNC3CCC1` (stereo not given) [Pirlindole mesylate] (20.6667 µM), the “ACTA2 mRNA fold change” value came out at 0.712.

In the case of `COC(=O)N[C@H](C(=O)N1CCC[C@H]1c1ncc(-c2ccc(-c3ccc(-c4cnc([C@@H]5CCCN5C(=O)[C@@H](NC(=O)OC)C(C)C)[nH]4)cc3)cc2)[nH]1)C(C)C` (33.3333 µM), the “ACTA2 mRNA fold change” value amounted to 0.0331.

The values above are taken from the supplement of paper PMC9135407.
